From ChEMBL document CHEMBL3988442, “University of Dundee, Small-Polar-MMV Screening Library” (2021)
The whole screen tested about 48,000 compounds, of which about 13,000 (27%) showed an effect of 50% or more. The list shows a part of the results.

Tested on: Wolbachia pipientis
Experiment: Anti-Wolbachia Cell-Based Screen
Format: functional
Parameters: scale not given: in the data most compounds retested in dose-response had high values
Conditions: 5 µM

Compound | Percent Effect [%]
O=C(COc1ccc(Cl)cc1Cl)N1CCCSCC1CN1CCOCC1 (configuration not stated) | -6.318
CN1CCCC1c1ccc(N2CCOCC2)cn1 (configuration not stated) | 81.49
CCc1cc(N2CCNCC2)n2nc(C)c(C)c2n1 | -8.161
CCS(=O)(=O)N1CC[C@H](OC)[C@H]2CN(Cc3ccncc3)C[C@H]21.O=C(O)C(F)(F)F.O=C(O)C(F)(F)F | 4.967
CN(C)C(=O)CN1CCO[C@H]2CN(c3ccccn3)C[C@H]21 | -17.61
COc1cc(C2SCC(=O)Nc3ccsc32)cc(OC)c1O (configuration not stated) | -0.1259
CCOc1ccc(C2SCC(=O)Nc3c2c(=O)[nH]n3C(CC)CC)cc1 (configuration not stated) | 117.7
O=C(N1CCCO1)[C@]12COC[C@H]1CN(Cc1cccnc1)C2.O=C(O)C(F)(F)F.O=C(O)C(F)(F)F | 2.039
COc1cc(N2C[C@H]3CN(Cc4ccccn4)C[C@H]3C2)ncn1.O=C(O)C(F)(F)F | 127.8
CCc1noc(C(C)N2CCNCC2)n1 (configuration not stated) | 13
O=C1CSC(c2ccncc2)c2c[nH]nc2N1 (configuration not stated) | 107.2
CN(C)CCN1CCN(Cc2cccs2)Cc2cccnc21.O=C(O)C(F)(F)F.O=C(O)C(F)(F)F.O=C(O)C(F)(F)F | 92.36
O=C1N(Cc2ccccn2)C[C@H]2CN(C3CCOCC3)CCN12 | 0.5644
CCNCCc1nc2cc(F)ccc2[nH]1.Cl | -10.45
Cc1cccc(CN2CC[C@H]3OCC[C@@]3(C(=O)N3CCCO3)C2)n1.O=C(O)C(F)(F)F.O=C(O)C(F)(F)F | 104.8
Cl.FC(F)(F)c1nc(C2CCCNC2)no1 (configuration not stated) | 113.6
O=C(O)C(F)(F)F.O=C(O)C(F)(F)F.O=C(O)C(F)(F)F.c1cncc(CN2CCN3C[C@H](Oc4cncnc4)C[C@H]3C2)c1 | 97.08
CS(=O)(=O)N[C@@H]1CN(Cc2ccncc2)C[C@@H]2CCCO[C@@H]21.O=C(O)C(F)(F)F.O=C(O)C(F)(F)F | -0.6746
Cc1c(CC(=O)N2CCN(CC(F)(F)F)CC2)nnn1-c1ccccc1 | -7.021
COc1cc(N2CC[C@@H]3OCCN(C)[C@H]3CC2)ncn1 | 94.65
Cc1ccc(CC(=O)N2CCN(C(C)c3ccccc3F)CC2)cn1 (configuration not stated) | 7.645
CN1CCN(c2ncccn2)CC12CCC(=O)N(CC1CC1)CC2 (configuration not stated) | -4.361
